Screens: PubChem, National Center for Advancing Translational Sciences (NCATS)
ELG1 repair inh: qHTS screen for small molecules that inhibit ELG1-dependent DNA repair in human embryonic kidney (HEK293T) cells expressing luciferase-tagged ELG1; HEK293T ELG1-luciferase reporter, luminescence, 16 h; DNA damage induced by 5-fluorouridine; Potency, µM (doses to about 46.1 µM), for inactives: at the top dose activity change, negative = inhibition, actives largely listed as inhibitors; 2.3% of 330,000 active; AID 504467, 2011; also: % is scaled to controls: 0 for no effect and ±100 for the full control effect; nearly all actives have a fitted effect of over 55% in size
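DMSO vehicle served as the neutral condition. Each well held 2,000 cells given 5-fluorouridine plus compound; after 16 hr at 37 °C/5% CO2, ONE-Glo was added and luciferase measured 30 min later.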
KB-V1 cytotox: qHTS assay for MDR1-selective chemotherapeutics: Primary screen using the drug-selected MDR subline cells KB-V1; Potency, µM (series often up to 46.1 µM), usual class: cytotoxic; KB-V1 MDR cells viability, CellTiter-Glo, 72 h; 3.4% of 400,000 active; also: % is scaled to controls: 0 for no effect and ±100 for the full control effect; nearly all actives have a fitted effect of over 60% in size
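KB-V1, DMEM (no phenol red) + 10% FBS; cpd pin-transferred, titration series; 72 h, 37 degrees C; CellTiter-Glo, luminescence. Data normalized, curve-fit.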
MCF10A rerep: A quantitative high throughput screen for small molecules that induce DNA re-replication in MCF 10a normal breast cells; Potency, µM (top dose mostly 46.1 µM), for inactives: top-dose activity, positive = re-replication, most hits filed as activators; MCF 10A DNA re-replication, Hoechst nuclear intensity, 48 h; AID 624296, 2012; 2.9% of 350,000 active; also: % of control where 0% means no effect; nearly all actives have a fitted effect of over 50% in size
SW480 rerep: A quantitative high throughput screen for small molecules that induce DNA re-replication in SW480 colon adenocarcinoma cells; Potency, µM (top dose mostly 46.1 µM), inactives show at the top dose re-replication activation, hits mostly activators; SW480 DNA re-replication, Hoechst DNA content imaging, 48 h; AID 624297, 2012; 1.8% of 340,000 active; also: % of control where 0% means no effect; nearly all actives have a fitted effect of over 55% in size
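Per well, 250 cells were exposed to pinned compound for 48 hr. Nuclear DNA was visualised with Hoechst (40 min, 37 C) and total object intensity recorded by fluorescence scanning.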
KB-3-1 cytotox: qHTS assay for MDR1-selective chemotherapeutics: Primary screen using the parental adenocarcinoma cell KB-3-1; KB-3-1 viability, CellTiter-Glo ATP luminescence, 72 h; Potency, µM (doses to about 46.1 µM), hits mostly cytotoxic; 1.4% of 400,000 active; also: % is scaled to controls: 0 for no effect and ±100 for the full control effect; nearly all actives have a fitted effect of over 60% in size
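72 h, 37 °C compound treatment of KB-3-1 parental cells; CellTiter-Glo added, 10 min, luminescence read. Data corrected against DMSO-only plates and normalized before curve fitting.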
* = called active by the depositor; i = inactive; u = inconclusive; x = not tested or not shown; [ ] = another dose, or the depositor's remark. This is a sample that favours compounds with a hit; in the whole collection about 8.1% have one here. Calls follow the shape of the dose curve; as a rule, active = well fitted curve in the direction sought with a large enough effect; inconclusive = small, poorly fitted or top-dose-only effect, or another doubt; inactive = no such curve, though single readings can be large; an effect the other way counts as inactive or inconclusive. Potency is read from the fitted curve at half-maximal effect.

SMILES	ELG1 repair inh	KB-V1 cytotox	MCF10A rerep	SW480 rerep	KB-3-1 cytotox
COC(=O)c1[nH]c2c(c1C)C(=O)CC(c1ccc(OC)cc1)C2 (stereo unspecified)	-22%	i	-1%	-12%	i
CCN(CC)C(=O)C1=C(C)N(CCC2=CCCCC2)C(=O)C(CC(=O)NC(c2ccccc2)c2ccccc2)C1 (stereo unspecified)	x	u	x	x	i
COc1ccc(N(CC(=O)N2CCOCC2)S(C)(=O)=O)cc1OC	-4%	u	0%	-1%	i
CN(CCN1CCOCC1)C(=O)C1CCC(=O)N(Cc2ccc(Cl)cc2)C1 (stereo unspecified)	x	i	x	x	i
NC1(C(=O)O)CSSC1	x	6.5µM*	10µM*	u	u
COc1ccc(CC(=O)Nc2ccc(S(=O)(=O)N(C)C)cc2)cc1OC	-6%	i	6%	2%	i
COc1ccc(-c2cc(C(=O)OCC(=O)N3CCCCC3)c3ccccc3n2)cc1OC	9.2µM*	3.7µM*	u	4%	i
O=C(Nc1ccccc1)C1C2CCC3C(CCC21)C3(Cl)Cl (stereo unspecified)	-13%	i	12%	13%	i
O=C(CCCn1c(=S)[nH]c2cc3c(cc2c1=O)OCO3)N1CCN(c2ccc(Cl)cc2)CC1	23µM*	u	-1%	-22%	u
COc1ccc(N(CC(=O)NC2CCCCCC2)S(=O)(=O)c2c(C)nn(C)c2C)cc1	-11%	8.2µM*	6%	9%	u
CNC(=S)N/N=C/c1ccc(-c2cc([N+](=O)[O-])ccc2Cl)o1	u	i	4%	-5%	7.3µM*
CN(c1ccccc1)S(=O)(=O)c1ccc(C(=O)Nc2nnc(C3CC3)o2)cc1	10µM*	i	-6%	1%	i
COc1cc2c(cc1OC)CN(CC(=O)Nc1ccccc1C(=O)NC1CC1)CC2	-10%	i	9%	1%	i
COc1cc(CCC(=O)N2CCN(c3cccc(C)c3C)CC2)cc(OC)c1OC	18µM*	u	22%	2%	i
COc1ccc(NC(=O)CNS(=O)(=O)c2ccccc2)cc1Cl	10%	u	8.2µM*	u	i
CC(=O)CC(=O)NC(=NC1CCCCC1)Nc1nc(C)cc(C)n1	10µM*	u	u	u	i
COc1cc2c(cc1OC)C(C)N(C(=O)C1COc3ccccc3O1)CC2 (stereo unspecified)	23µM*	i	1%	1%	i
CC(=NNC(=S)N1CC2CCC(CC2)C1)c1ccncn1	x	i	45%	u	u
COc1ccccc1C(c1nnnn1CCc1ccccc1)N1CCN(c2ccccc2)CC1 (stereo unspecified)	4%	i	6%	1%	i
NC(=S)N/N=C/c1ccc(-c2cc(Cl)ccc2Cl)o1	u	7.3µM*	0%	-3%	i
CC(C)=C1C2CCC1C1C(=O)N(CCc3ccccc3)C(=O)C21 (stereo unspecified)	3%	10µM*	22%	-118%	i
O=S(=O)([O-])CCC[n+]1c(/C=C\Nc2ccccc2)oc2ccc(-c3ccccc3)cc21	14%	x	x	x	x
CC(C)n1c(NCCc2ccccc2)nc2c1c(=O)n(C)c(=O)n2C	18µM*	u	16%	13%	u
COc1ccccc1N1CCN(C(=O)c2cc(-c3ccc4c(c3)OCO4)on2)CC1	2%	16µM*	2%	0%	i
Cc1cc(C(Br)(Br)Br)nc2ccccc12	x	i	x	x	i
SMILES	ELG1 repair inh	KB-V1 cytotox	MCF10A rerep	SW480 rerep	KB-3-1 cytotox
Cc1cc(NC(=O)c2ccc(C)s2)n(-c2nc3ccccc3[nH]2)n1	u	i	5%	1%	i
Cn1c(CCCOc2ccc(Cl)cc2Cl)nnc1SCC(=O)Nc1cccc(F)c1	u	i	u	-1%	i
Cc1cc(C)cc(NC(=O)CN2CCCN(S(=O)(=O)c3ccc(Br)s3)CC2)c1	-21%	2.9µM*	12%	2%	u
Clc1cccc(-c2csc(-c3nc(-c4ccc(Br)s4)cs3)n2)c1	x	i	x	x	i
COc1ccccc1C(=O)Nc1nnc(SCC(=O)NCc2ccco2)s1	u	i	0%	21µM*	i
CCOc1ccc2[nH]c(C(=O)N/N=C/c3ccc(OC)cc3)cc2c1	u	u	u	1.2µM*	1.5µM*
COc1ccc(OC)c(S(=O)(=O)Nc2ccc3oc(C)c(C(C)=O)c3c2)c1	-10%	u	18%	-5%	i
Cc1ccc(C(C)C)c(OCC(=O)Nn2c(C)nc3ccccc3c2=O)c1	u	i	-6%	1%	i
CC1=CC(C)C(=O)N(C)C(C)=C1 (stereo unspecified)	x	i	x	x	i
Cc1ccc(-n2nnnc2Sc2nc([N+](=O)[O-])nn2C)cc1	u	i	u	16µM*	i
COC(=O)c1c(C)oc2ccc(NS(=O)(=O)c3cc(OC)ccc3OC)cc12	u	10µM*	u	15%	26µM*
CCCn1c(SCc2nc(N)nc(N3CCCCC3)n2)nc2c1c(=O)n(C)c(=O)n2C	u	i	11%	-1%	i
Cc1ccc(NS(=O)(=O)c2cccc(C(=O)NCC(c3ccco3)N3CCCC3)c2)cc1 (stereo unspecified)	-6%	i	12µM*	u	i
CC(=O)Nc1cccc(-c2cc(NC=O)c3ncc(-c4ccc(C(C)=O)cc4)n3c2)c1	x	i	x	x	i
O=S(=O)(c1ccccc1)N(F)S(=O)(=O)c1ccccc1	1%	u	-9%	7%	i
COc1ccccc1N/C(N)=N/c1nc(CSc2ccc(C)cc2)cc(=O)[nH]1	10µM*	i	-2%	0%[9.22 µM]	i
Cc1nnc2c(N3CCN(c4ccccc4)CC3)nc3ccc(C(=O)c4ccccc4)cc3n12	x	i	x	x	i
CN(C)/C=C/c1c([N+](=O)[O-])c2ccc(O)cc2n1-c1ccccc1	7.3µM*	i	u	u	i
COc1ccc(-c2cc(C(=O)Nc3c(C)nn(Cc4ccc(Cl)cc4)c3C)no2)cc1	u	u	16µM*	u	i
COc1ccccc1NC(=O)Cn1c(=O)n(-c2ccc(C)cc2)c(=O)c2ccc(C(=O)NCc3ccco3)cc21	x	i	x	x	i
Fc1ccc(COc2ccccc2CNCc2ccncc2)cc1	0%	u	12%	-5%	i
CCOc1cccc(CN2CCC(n3nccc3NC(=O)CCCc3ccccc3)CC2)c1	6.5µM*	i	0%	u	i
Cc1ccc(CS(=O)Cc2ccc(C(=O)NCc3ccc4c(c3)OCO4)o2)cc1 (stereo unspecified)	0%	i	0%	u	i
